Reference: PubChem BioAssay
Calls of active or inactive are those of the source. Unless noted, no rule for the calls is given here.

Key:
[1] = test system: Hepatitis C virus NS3 helicase; experiment: HCV NS3 helicase inhibitors, primary screen, biochemical, fluorescence polarization, LOPAC1280 library (AID 687035; in the data active = inhibition above about 37%); settings: Purified HCV NS3 helicase, Cy5-dT15 ssDNA binding fluorescence polarization; stronger effect = higher value; concentration not given here
[2] = Cy5 fluorescence quenching or enhancement artefacts, artefact control for HCV NS3 helicase inhibitor project, biochemical, LOPAC1280 (AID 687037); settings: Cy5-DNA-NS3h complex fluorescence interference counterscreen
[3] = stimulators of nuclear beta-catenin in C2C12, primary screen, imaging, WNT3A-conditioned medium, mouse C2C12, NPC library (AID 1117326; in the data active = nuclear beta-catenin stimulation mostly above about 4.2%, no sharp cut-off; inactive = mostly below about 10%); settings: stronger effect = higher value
[4] = stimulators of insulin release from INS-1E, primary screen, cell-based, 5 mM glucose, NPC library (AID 1117329;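 active = compound raises insulin release from rat beta cells at 5 mM glucose, no numeric limit stated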); settings: rat INS-1E insulin secretion, at 10 µM, stronger effect = higher value
[5] = growth inhibition of GSK3B-pretreated HCT116 cells – cell-based, CellTiter-Glo, 0.2 to 20 µM (AID 1117336;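 active = compounds lowering colon cancer cell viability after pretreatment blocking the GSK3B kinase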); settings: HCT116 viability after GSK3B inhibitor, at 20 µM, stronger effect = higher value
[6] = inhibition of endothelial tube formation, primary screen, imaging, VEGF stimulated, CD31 staining, tube area, NPC library (AID 1117340;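 active = compound that reduces growth-factor-driven endothelial tube area in a mixed cell culture, no cutoff stated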); settings: VEGF-stimulated ADSC/ECFC co-culture, at 10 µM, stronger effect = higher value
[7] = glucagon-like peptide 1 release enhancers, primary assay, NCI-H716 cell line, NPC library (AID 1117341;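 active = compound raises GLP1 secretion from the human gut endocrine cells, with no numeric limit stated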); settings: NCI-H716 cells, at 10 µM, stronger effect = higher value
[8] = HCT116 colon cancer cell growth inhibition, primary screen, CellTiter-Glo luminescence, NPC library (AID 1117342;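 active = compounds that lower survival of HCT116 colon cancer cells in the luminescence readout, no numeric limit stated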); settings: at 20 µM (top of the series)
[9] = CellTiter-Glo luminescent readout of SW480 viability loss, NPC library primary (AID 1117343;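 active = compounds that lower viability of the colon cancer cells in the luminescence readout, with no numeric limit stated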); settings: CellTiter-Glo luminescence; at 20 µM (top of the series)
[10] = decreased DLD-1 cellular survival, CellTiter-Glo luminescent readout, NPC compound collection, primary HTS (AID 1117346;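 active = compounds that lower survival of DLD-1 colon cancer cells in the luminescence readout, no cutoff given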); settings: DLD-1 viability, CellTiter-Glo luminescence; at 20 µM (top of the series)
[11] = target: 6-phosphogluconate dehydrogenase, decarboxylating (Homo sapiens) (UniProt P52209); experiment: 6PGD enzyme inhibitors, primary screen, biochemical, human, recombinant enzyme, NADPH absorbance (AID 1159550;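 active = at least 20% inhibition of 6-phosphogluconate dehydrogenase activity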); settings: recombinant 6PGD, NADPH absorbance 341 nm; at 10 µM; stronger effect = higher value
6-phosphogluconate dehydrogenase, decarboxylating (Homo sapiens), sequence (P52209 whole entry, looked up): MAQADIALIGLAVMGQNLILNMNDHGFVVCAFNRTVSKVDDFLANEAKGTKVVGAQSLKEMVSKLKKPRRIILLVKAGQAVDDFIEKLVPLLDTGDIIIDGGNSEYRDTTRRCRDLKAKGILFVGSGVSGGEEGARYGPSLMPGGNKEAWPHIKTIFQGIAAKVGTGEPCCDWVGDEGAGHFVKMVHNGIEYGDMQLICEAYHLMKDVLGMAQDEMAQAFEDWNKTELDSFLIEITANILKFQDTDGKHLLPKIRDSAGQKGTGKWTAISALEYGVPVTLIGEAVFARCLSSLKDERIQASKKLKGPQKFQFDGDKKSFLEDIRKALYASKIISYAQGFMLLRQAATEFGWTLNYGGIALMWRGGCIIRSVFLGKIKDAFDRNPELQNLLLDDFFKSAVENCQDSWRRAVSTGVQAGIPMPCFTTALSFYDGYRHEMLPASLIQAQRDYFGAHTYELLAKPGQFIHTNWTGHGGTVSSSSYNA

[12] = Cy5 fluorescence interference with SSB-bound oligo, artefact control for HCV NS3 helicase inhibitor project, biochemical, NIH Clinical Collection, E. coli SSB (AID 743268)
[13] = test system: Hepatitis C virus NS3 helicase; experiment: HCV NS3 helicase inhibitors, primary screen, biochemical, fluorescence polarization, NIH Clinical Collection (AID 743270); settings: NS3 helicase binding to Cy5-dT15 DNA, stronger effect = higher value, concentration not given here
[14] = target: Single-stranded DNA-binding protein (Escherichia coli (strain K12)) (UniProt P0AGE0); experiment: E. coli SSB displacement from DNA, counter-screen for HCV NS3 helicase inhibitor project, biochemical, fluorescence polarization, NIH Clinical Collection (AID 743271; in the data active = inhibition above about 28%); settings: stronger effect = higher value, concentration not given here
[15] = fluorescence interference in NS3h assay format, artefact control for HCV NS3 helicase inhibitor project, biochemical, NIH Clinical Collection (AID 743272); settings: fluorescence interference counterscreen, stronger effect = lower value;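 also: HCV NS3 helicase with a Cy5 labelled single stranded DNA probe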
[16] = test system: Neuropilin-2 / VEGF-C interaction (human); experiment: inhibitors of NRP2–VEGF-C binding, biochemical, microplate binding format, z-score (AID 743281); settings: microplate NRP2/VEGF-C binding assay; stronger effect = lower value

CN(C)CCC=C1c2ccccc2C=Cc2ccccc21
active: viability decrease (inhibition) [9] 111%
inactive: inhibition [1] -2% | fluorescence ratio (interference) [2] 1 | nuclear beta-catenin stimulation ([3]; at 10 µM) -1.8% | insulin secretion stimulation [4] 15.2% | viability decrease [5] -81.6% | tube area decrease [6] 1.5% | GLP1 secretion stimulation [7] 7.9% | inhibition of viability [8] 27.1% | viability decrease (inhibition) [10] 7.5% | inhibition [11] -4.48%
-0.8%: nuclear beta-catenin stimulation ([3]; stimulation, at 2 µM)

Clc1ccccc1C(c1ccccc1)(c1ccccc1)n1ccnc1
inactive: inhibition [1] -2% | fluorescence ratio (interference) [2] 1 | fluorescence ratio [12] 0.9 | inhibition [13] 5.94% | inhibition [14] 6.83% | fluorescence ratio [15] 0.9 | z-score [16] 0.266 | nuclear beta-catenin stimulation ([3]; at 10 µM) 1.1% | insulin secretion stimulation [4] 0.9% | inhibition [11] -6.11%
1.7%: nuclear beta-catenin stimulation ([3]; stimulation, at 2 µM)
active: viability decrease [5] 110% | tube area decrease [6] 73.1% | GLP1 secretion stimulation [7] 29.1% | inhibition of viability [8] 113% | viability decrease (inhibition) [9] 132% | viability decrease (inhibition) [10] 101%

CC(C)(Oc1ccc(CCNC(=O)c2ccc(Cl)cc2)cc1)C(=O)O
5.1%: nuclear beta-catenin stimulation ([3]; stimulation, at 2 µM)
inactive: inhibition [1] -2% | fluorescence ratio (interference) [2] 1.1 | nuclear beta-catenin stimulation ([3]; at 10 µM) 6.1% | insulin secretion stimulation [4] 0.4% | viability decrease [5] -10.3% | tube area decrease [6] -25.4% | GLP1 secretion stimulation [7] -1.3% | inhibition of viability [8] 4.05% | viability decrease (inhibition) [9] -13.9% | viability decrease (inhibition) [10] -20.8% | inhibition [11] 4.98%

C[N+](C)(C)CCOC(N)=O
inactive: inhibition [1] -1% | fluorescence ratio (interference) [2] 0.9 | nuclear beta-catenin stimulation ([3]; at 10 µM) -0.5% | insulin secretion stimulation [4] -0.5% | viability decrease [5] 1.3% | tube area decrease [6] -7.7% | GLP1 secretion stimulation [7] 2.2% | inhibition of viability [8] -2.4% | viability decrease (inhibition) [9] -4.8% | viability decrease (inhibition) [10] -12.5% | inhibition [11] -13.5%
2.3%: nuclear beta-catenin stimulation ([3]; stimulation, at 2 µM)

NC/C=C/C(=O)O
inactive: inhibition [1] -5% | fluorescence ratio (interference) [2] 1 | nuclear beta-catenin stimulation ([3]; at 10 µM) 0.3% | insulin secretion stimulation [4] 1.5% | viability decrease [5] -42.3% | tube area decrease [6] -0.5% | GLP1 secretion stimulation [7] -2.6% | inhibition of viability [8] 3.67% | viability decrease (inhibition) [9] 11.1% | viability decrease (inhibition) [10] -6.3% | inhibition [11] 0.304%
1.6%: nuclear beta-catenin stimulation ([3]; stimulation, at 2 µM)

O=C1NCC2(CCN(CCc3ccccc3)CC2)O1
1.5%: nuclear beta-catenin stimulation ([3]; stimulation, at 2 µM)
inactive: inhibition [1] -3% | fluorescence ratio (interference) [2] 1 | nuclear beta-catenin stimulation ([3]; at 10 µM) 0.4% | insulin secretion stimulation [4] -0.9% | viability decrease [5] 1.6% | tube area decrease [6] 18.6% | GLP1 secretion stimulation [7] 0% | inhibition of viability [8] 8.9% | viability decrease (inhibition) [9] 48% | viability decrease (inhibition) [10] -32.8% | inhibition [11] 13.7%

C[C@](N)(Cc1ccc(O)c(O)c1)C(=O)O
1.2%: nuclear beta-catenin stimulation ([3]; stimulation, at 2 µM)
inactive: inhibition [1] -3% | fluorescence ratio (interference) [2] 1 | nuclear beta-catenin stimulation ([3]; at 10 µM) 2.9% | insulin secretion stimulation [4] 1.8% | viability decrease [5] 17.5% | tube area decrease [6] 1.4% | GLP1 secretion stimulation [7] 0.4% | inhibition of viability [8] 5.03% | viability decrease (inhibition) [9] -10% | viability decrease (inhibition) [10] 0.1% | inhibition [11] -6.99%

Cc1cc(C(C)(C)C)cc(C)c1CC1=NCCN1
inactive: inhibition [1] 1% | fluorescence ratio (interference) [2] 1 | nuclear beta-catenin stimulation ([3]; at 10 µM) 0.1% | insulin secretion stimulation [4] 0.2% | viability decrease [5] -61.3% | tube area decrease [6] 5.9% | GLP1 secretion stimulation [7] 4.3% | inhibition of viability [8] 18.3% | viability decrease (inhibition) [9] 2.6% | viability decrease (inhibition) [10] 14.6% | inhibition [11] -1.59%
1%: nuclear beta-catenin stimulation ([3]; stimulation, at 2 µM)

CC(C)COCC(CN(Cc1ccccc1)c1ccccc1)N1CCCC1 (centres undefined)
active: viability decrease [5] 98% | inhibition of viability [8] 105% | viability decrease (inhibition) [9] 117% | viability decrease (inhibition) [10] 97%
inactive: inhibition [1] 0% | fluorescence ratio (interference) [2] 1 | nuclear beta-catenin stimulation ([3]; at 10 µM) 0.1% | insulin secretion stimulation [4] 4.8% | tube area decrease [6] 32.8% | GLP1 secretion stimulation [7] 4.3% | inhibition [11] 1.94%
-1.8%: nuclear beta-catenin stimulation ([3]; stimulation, at 2 µM)

COc1ccc(CN(CCN(C)C)c2ccccn2)cc1
inactive: inhibition [1] 3% | fluorescence ratio (interference) [2] 1 | nuclear beta-catenin stimulation ([3]; at 10 µM) 0.1% | viability decrease [5] 3.3% | tube area decrease [6] 14.4% | GLP1 secretion stimulation [7] 1.2% | inhibition of viability [8] -7.7% | viability decrease (inhibition) [9] 22.5% | viability decrease (inhibition) [10] -34.8% | inhibition [11] 4.83%
7.7%: nuclear beta-catenin stimulation ([3]; stimulation, at 2 µM)
active: insulin secretion stimulation [4] 68.9%

CN(C)CCC(c1ccccc1)c1ccccn1 (centres undefined)
inactive: inhibition [1] -1% | fluorescence ratio (interference) [2] 0.9 | nuclear beta-catenin stimulation ([3]; at 10 µM) 0.4% | insulin secretion stimulation [4] 1.3% | viability decrease [5] -40.9% | tube area decrease [6] 1.9% | GLP1 secretion stimulation [7] 1.5% | inhibition of viability [8] 3.55% | viability decrease (inhibition) [9] 12.1% | viability decrease (inhibition) [10] -7.2% | inhibition [11] -0.335%
1.1%: nuclear beta-catenin stimulation ([3]; stimulation, at 2 µM)

CN1CCN(CCCN2c3ccccc3Sc3ccc(Cl)cc32)CC1
active: fluorescence ratio [12] 0.78 | fluorescence ratio [15] 0.71 | tube area decrease [6] 47.3% | inhibition of viability [8] 86% | viability decrease (inhibition) [9] 137% | viability decrease (inhibition) [10] 94.4%
inactive: inhibition [1] -3% | fluorescence ratio (interference) [2] 1 | inhibition [13] -1.19% | inhibition [14] 9.14% | z-score [16] 0.742 | nuclear beta-catenin stimulation ([3]; at 10 µM) 19.8% | insulin secretion stimulation [4] 3.6% | viability decrease [5] 13% | GLP1 secretion stimulation [7] 17.2% | inhibition [11] 5.8%
0.2%: nuclear beta-catenin stimulation ([3]; stimulation, at 2 µM)
